# Compound activity deposited in PubChem by National Center for Advancing Translational Sciences (NCATS).
# AmpC detergent = blocks E. coli AmpC beta-lactamase in detergent assay | Potency, µM (highest dose often 114 µM), for inactives: top-dose activity change, negative = inhibition, hits mostly inhibitors | AID 485294 | 370,000 tested, 0.041% active | AmpC hydrolysis of nitrocefin, absorbance 480 nm, 0.01% Triton | P00811;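 further: potency means the concentration at half of the fitted maximal effect; 0% = no-compound wells and -100% = no-enzyme wells; nearly all actives have a fitted effect of over 25% in size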
# Target sequence (P00811 whole entry, looked up): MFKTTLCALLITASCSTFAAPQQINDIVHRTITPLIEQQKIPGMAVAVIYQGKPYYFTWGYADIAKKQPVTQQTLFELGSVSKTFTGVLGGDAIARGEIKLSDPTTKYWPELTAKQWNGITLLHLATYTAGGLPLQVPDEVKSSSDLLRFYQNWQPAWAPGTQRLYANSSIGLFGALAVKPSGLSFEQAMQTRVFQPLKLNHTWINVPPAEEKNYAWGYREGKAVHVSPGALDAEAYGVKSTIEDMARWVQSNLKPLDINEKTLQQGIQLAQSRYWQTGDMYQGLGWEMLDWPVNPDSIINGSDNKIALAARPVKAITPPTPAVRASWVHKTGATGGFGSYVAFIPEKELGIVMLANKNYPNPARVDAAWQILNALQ
#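 20 mM phosphate pH 7.0 + 0.01% (detergent screen) or 0.0001% Triton X-100; 5.3 nM AmpC reagent; cpd preinc 15 min RT; nitrocefin (800 uM stock) to start; A480 q20 s × 4 min; Activity was normalised to no-enzyme and no-compound control wells.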
# CHX counter = affects cycloheximide protein synthesis inhibition readout, counter-screen | cell reporter, cycloheximide protein synthesis inhibition counterscreen | max response, % | 300,000 tested, 12% active; in the data active means max response mostly above about 13%, no sharp cut-off; inactive means mostly below about 14%; further: read at 38.3 µM for the half of the compounds with a filed dose; 0% is about no effect
# AMA1 RON2 block = disrupts binding of P. falciparum AMA1 to RON2. AlphaScreen AMA1-biotinylated RON2 peptide binding. Potency, µM (doses to about 58.2 µM), without a hit: at the highest dose activity change, negative = inhibition, most hits filed as inhibitors. 360,000 tested, 0.2% active;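 further: potency means the concentration at half of the fitted maximal effect; 0% = vehicle wells and -100% = peptide control; nearly all actives have a fitted effect of over 45% in size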
#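 AMA1 (3D7) with his tag at 25 nM final met compounds first, then biotinylated RON2 peptide at 25 nM; detection used donor plus acceptor beads, 10 µg/mL apiece, read by AlphaScreen after 30 min at room temperature.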
# AmpC inh no detg = inhibitors of E. coli AmpC beta-lactamase without detergent. P00811. AmpC nitrocefin hydrolysis, absorbance 480 nm, 0.0001% Triton. Potency, µM (titrated, usually from 57.1 µM), inactives show top-dose activity change, negative = inhibition, hits mostly inhibitors. 330,000 tested, 0.52% active;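 further: potency means the concentration at half of the fitted maximal effect; plate controls were no compound for no effect and no enzyme for full effect; nearly all actives have a fitted effect of over 20% in size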
#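 AmpC (5.3 nM in the dispensed reagent) in 20 mM phosphate pH 7.0 with 0.01% (detergent screen) or 0.0001% Triton X-100 was preincubated with compounds for 15 min at room temperature. Nitrocefin was then added from an 800 uM solution, and hydrolysis was followed at 480 nm.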
# Shiga toxin inh = Shiga toxin inhibition; Vero cells, Shiga toxin protein synthesis inhibition reporter; inhibition, % at 38.7 µM; 290,000 tested, 9.2% active; in the data active means inhibition mostly above about 28%, no sharp cut-off; inactive means mostly below about 43%; further: 0% is about no effect
# SARS PLpro yeast = SARS-CoV PLP inhibition in yeast. AID 485353. S. cerevisiae expressing SARS-CoV PLpro, growth rescue. 330,000 tested, 0.19% active. Potency, µM (top dose mostly 32.9 µM), inactives show top-dose activity, positive = growth rescue, most hits filed as activators; calls by dose curve; further: potency means the concentration at half of the fitted maximal effect; 0% is about no effect; nearly all actives have a fitted effect of over 55% in size
# * marks the source's active call; other numbers are inactive results; ? = inconclusive; nt = not tested or not shown; + = active, no number; [ ] = dose if it differs, or a comment. Many of the other results were omitted from the sample, so hits are more common in it than they were. Unless noted, the call rests on the fitted dose curve; in most records, active means well fitted curve in the direction sought with a large enough effect; inconclusive means small, poorly fitted or top-dose-only effect, or another doubt; inactive means no such curve, though single readings can be large; an effect the other way counts as inactive or inconclusive.
SMILES,AmpC detergent,CHX counter,AMA1 RON2 block,AmpC inh no detg,Shiga toxin inh,SARS PLpro yeast
Clc1ccc(CSc2ncn(-c3ccccc3)n2)cc1,?,31.3*,9.9%,-20.2%,-7.5,-29.7%
CCOCCCNC(=S)N1CCCN(c2nc3cc(C)ccc3cc2C#N)CC1,5.7%,3.7,-0.5%,134.5%,25.6,10.6%
O=C(O)CCn1c(SCc2ccccc2)nc2ccccc21,-3.7%,8.8,1.8%,-9.7%,22.9*,2.5%
COC(=O)c1ccc(NC(=O)c2ccc3nc(C)sc3c2)cc1,7.7%,77.0*,0.9%,-6.7%,nt,-0.6%
Cc1cccc(N2CCN(C(=O)CN3C(=O)COc4ccc(S(=O)(=O)N5CCC(C)CC5)cc43)CC2)c1C,-3.0%,nt,nt,nt,nt,nt
O=S(=O)(c1ccc2c(c1)OCCO2)N1CCN(S(=O)(=O)c2ccc3c(c2)OCCO3)CC1,?,-5.9,nt,-8.3%,-3.8,0.8%
C#C[C@]1(O)CC[C@H]2[C@@H]3CCC4=CC(=O)CC[C@]4(C)[C@H]3CC[C@@]21C,-12.3%,-2.4,-1.6%,-24.9%,3.9,-0.6%
Cc1cc(/C=N/NC(=O)c2ccccn2)c(C)n1-c1cccc([N+](=O)[O-])c1,2.4%,50.4*,12.0%,-1.6%,89.8*,1.1%
O=C(N/N=C/c1ccco1)c1ccccc1OCc1ccc(Br)cc1,2.6%,33.1*,1.6%,-36.9%,117.9*,-16.2%
Cc1ccc(CNC(=O)NCc2ccccc2)cc1,3.7%,25.7*,-5.3%,-18.8%,149.0*,0.3%
CC(C)N1CC=C2C(C#N)=C(N)C(C#N)(C#N)[C@H](c3ccoc3)[C@H]2C1,-1.7%,-5.9,nt,-34.4%,-13.3,-8.6%
CSc1ncc(-c2ccc(Cl)cc2)[nH]1,2.0%,45.4*,-17.4%,-23.4%,75.8*,-13.9%
O=C(NCCc1ccc(C(F)(F)F)cc1)C1CCC(=O)N(CCc2cccc(F)c2)C1 (configuration not stated),2.5%,16.4*,16.5%,165.9%,11.2,1.0%
COC(=O)c1ccc(NC(=O)CS(=O)(=O)c2ccccc2)cc1,-12.2%,11.0*,12.2%,-25.3%,46.3,?
O=C1c2ccccc2NC(c2ccc(O)cc2)N1/N=C/c1ccc(O)cc1 (configuration not stated),-14.8%,18.6*,2.3%,-16.0%,43.4*,-4.0%
CCc1c(C(C)O)oc2ccc3c(C)cc(=O)oc3c12 (configuration not stated),-10.3%,12.1,nt,-56.9%,8.0,0.4%
CN1c2ccccc2C(=O)NC1c1ccc([N+](=O)[O-])s1 (configuration not stated),1.4%,1.1,22.0%,-30.7%,17.6,-0.3%
CCOC(=O)c1oc2ccccc2c1NC(=O)CCl,-0.5%,-3.7,3.5%,-10.3%,-7.5,-0.8%
Cn1cc(CNC(=O)c2ccc3nc(Cc4ccccc4F)oc3c2)cn1,0.9%,59.4*,7.4%,44.5%,89.3*,-5.5%
CCN(CC)CCCNC(=O)C1CCN(c2ncnc3c2sc2cccc(F)c23)CC1,1.9%,-1.3,2.9%,37.8%,2.6,-0.1%
COc1cc(C(=O)NC(C)c2cnn(-c3ccccc3C)c2C)cc(OC)c1OC (configuration not stated),-1.0%,14.7*,1.8%,22.3%,41.2,1.1%
O=C(NC(Cc1ccccc1)C(=O)O)/C(=C\c1ccc(Cl)cc1)NC(=O)c1ccccc1 (configuration not stated),2.1%,-3.0,4.4%,-13.7%,20.8,0.6%
O=C(CN1C2=NCCCN2c2ccccc21)c1cccs1,?,-4.0,-8.9%,-15.6%,-8.2,0.7%
COc1ccc(C(=O)C2CCCN(C(=O)CCc3scnc3C)C2)c(C)c1 (configuration not stated),-0.5%,47.3*,-21.6%,-11.4%,91.7*,-3.1%
CCOc1ccc(/C=C/C(=O)c2c(O)cc(C)oc2=O)cc1,-1.1%,42.3*,87.9%,-55.7%,56.7*,6.9%
SMILES,AmpC detergent,CHX counter,AMA1 RON2 block,AmpC inh no detg,Shiga toxin inh,SARS PLpro yeast
O=C1NC(=O)N(Cc2ccccc2F)C1=O,1.1%,1.3,3.1%,-11.6%,2.9,-0.4%
CC(=O)N1CCN(c2ccnc3cc(Cl)ccc23)CC1,-9.2%,-0.6,-10.5%,-8.6%,-6.4,-0.9%
OC(c1ccccc1)(c1ccccc1)C1CCN(C(=S)NC2CCCC2)CC1,7.6%,8.6,-11.2%,-19.6%,-8.2,-0.8%
CCOC(=O)N1CCN(C(=O)CC(C)S(=O)(=O)c2cc3c(cc2C)NC(=O)CO3)CC1 (configuration not stated),1.4%,1.4,-11.6%,4.9%,-1.5,-5.0%
O=C(NCC1CCCO1)c1c(O)c2c([nH]c1=O)CCCC2 (configuration not stated),?,13.2*,0.0%,-9.6%,29.4,-7.4%
COc1ccccc1N/C(N)=N/c1nc(CSc2nc3ccccc3s2)cc(=O)[nH]1,-5.3%,12.3,nt,-11.9%,47.9*,?
CCOC(=O)C(Nc1ccc2ccccc2c1)C(=O)OCC,0.1%,74.1*,?,-25.4%,80.0*,-62.0%
CCc1ccccc1NC(=O)CNC(=O)c1n[nH]c(=O)c2ccccc12,4.1%,nt,-13.6%,-12.6%,nt,3.4%
O=S(=O)(CS(=O)(=O)Oc1ccccc1)Oc1ccccc1,nt,nt,0.8%,nt,nt,nt
O=C(NC1CCCCC1)c1ccc(-n2cnnn2)cc1,6.0%,-2.9,-1.6%,1.8%,-6.8,-2.1%
Cc1ccc(CCNC(=O)NC(C)(C)C)cc1,-16.5%,29.9*,-13.4%,-1.1%,68.7*,3.4%
O=C(NC(=S)NCCC1=CCCCC1)c1cccnc1,4.9%,14.1*,21.7%,-7.0%,40.2*,0.2%
COc1ccc(C(=O)C(C)C(C)=O)c(OCc2ccccc2)c1OC (configuration not stated),nt,nt,-9.8%,nt,nt,nt
CCN1CCN(c2ccc(NC(=O)Cc3ccccc3)cc2)CC1,7.1%,15.2*,-12.1%,-9.3%,67.4*,5.7%
O=C(O)CCCCn1c(SCc2ccccc2Cl)nc2ccsc2c1=O,-0.3%,-1.2,7.9%,-25.9%,-13.1,-2.7%
O=C(CSc1nc2ccccc2c(=O)n1Cc1ccccc1)NCc1ccco1,-9.4%,2.5,3.2%,-16.6%,-3.3,20.8%
CCOC(=O)c1cccc(COC(=O)c2cccc(-c3nnc(-c4ccccc4)o3)c2)c1,-9.6%,46.1*,-21.6%,-48.4%,77.9*,15.2%
Cn1cnc2cc(NC(=O)c3ccco3)ccc21,-1.5%,24.9*,5.1%,-7.7%,78.8*,-1.7%
CCOC(=O)c1cnc2nc(C)[nH]n2c1=O,-0.8%,-3.1,-1.8%,-7.0%,-5.3,1.5%
Cc1ccc(NC2CCCN(C(=O)c3ccc(C)c(N4CCNC4=O)c3)C2)cc1C (configuration not stated),3.0%,9.9*,-12.5%,100.5%,20.3,0.1%
